The source of these data is the supplement of paper PMC5641865, “A screen for kinase inhibitors identifies antimicrobial imidazopyridine aminofurazans as specific inhibitors of the Listeria monocytogenes PASTA kinase PrkA” (The Journal of Biological Chemistry, 2017).

Molecules are shown by their SMILES. ± gives the standard deviation of the averaged measurements.
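Also: End-point A600 read in BHI broth at 37 °C with 2% DMSO, inhibition computed as (1 − OD with compound plus ceftriaxone ÷ OD with ceftriaxone only) × 100.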

This assay has as its system Listeria monocytogenes 10403S. As to the kind of experiment: growth inhibition relative to ceftriaxone-alone control; higher = stronger potentiation of ceftriaxone growth inhibition. The note with it: 10 µM; ceftriaxone 1 ug/ml; 12 h.
For `NC(=O)c1cc(-c2ccncc2)cc(-c2ccccc2)c1N`, the growth inhibition came to 2.14 ± 8.1%.

Consider `COc1cccc(-c2cc(=O)c3ccccc3o2)c1N`, for which the growth inhibition stood at 6.7074 ± 0.0026%.

With `CCn1c(-c2nonc2N)nc2ccncc21`, the growth inhibition is -0.136 ± 1.1%.

Regarding `Cc1ccc(F)c(NC(=O)Nc2ccc(-c3cccc4[nH]nc(N)c34)cc2)c1` [Linifanib (ABT-869)], the growth inhibition was 29.9 ± 19%.

On to `CN1CCC(n2cnc(-c3ccc(F)cc3)c2-c2ccnc(N)n2)CC1`, for which the growth inhibition was -0.672 ± 2%.

In the case of `CCn1c(-c2nonc2N)nc2cnc(Oc3cccc(NC(=O)c4ccc(N(C)C)cc4)c3)cc21`, the growth inhibition is -5.93 ± 1.5%.

As for `O=C1NC(=O)[C@@H](c2cn3c4c(cccc24)CCC3)[C@@H]1c1c[nH]c2ccccc12` [ARQ 197 (Tivantinib)], the growth inhibition came out at 63.3 ± 38%.

On to `CN1CCN(CCOc2cc(OC3CCOCC3)c3c(Nc4c(Cl)ccc5c4OCO5)ncnc3c2)CC1` [Saracatinib (AZD0530)], for which the growth inhibition was -2.45 ± 20%.

Regarding `CNC(=O)c1ccccc1Nc1nc(Nc2ccc(N3CCOCC3)cc2OC)ncc1Cl`, the growth inhibition was -3.4 ± 13%.

For `O=C(O)c1ccc(Nc2ncc3c(n2)-c2ccc(Cl)cc2C(c2c(F)cccc2F)=NC3)cc1`, the growth inhibition came to 91.3 ± 3.5%.

For the compound `CCN1CCN(Cc2ccc(-c3cc4c(N[C@H](C)c5ccccc5)ncnc4[nH]3)cc2)CC1`, the growth inhibition was 22.1 ± 4.2%.

In the case of `Cc1csc(-c2nnc(Nc3ccc(Oc4ncccc4-c4ccnc(N)n4)cc3)c3ccccc23)c1`, the growth inhibition was determined as 64 ± 34%.

Take `COc1ccc2ncnc(Nc3ccc(OCc4ccccc4)cc3)c2c1`: the growth inhibition was 1.99 ± 13%.

With `Cc1ccc(NC(=O)CC2CC2)cc1-c1ccc(C(=O)NCC2CC2)cc1`, the growth inhibition is -0.462 ± 0.33%.

In the case of `N#CCNC(=O)c1ccc(-c2ccnc(Nc3ccc(N4CCOCC4)cc3)n2)cc1`, the growth inhibition was determined as 33 ± 13%.

With `CNC(=O)c1cccc(C#Cc2cncnc2Nc2ccc(OCc3cccc(F)c3)c(Cl)c2)c1`, the growth inhibition was -0.177 ± 4.2%.

For `Cc1cc(O)cc(C)c1/C=C/c1cncc(-c2nn[nH]n2)c1`, the growth inhibition was -2.34 ± 0.16%.

`COc1cc(N2CCN(C(C)C)CC2)ccc1Nc1nc(Nc2cccc(F)c2C(=O)O)c2cc[nH]c2n1`: the growth inhibition was -0.452 ± 1.2%.

On to `O=C(Nc1n[nH]c2nnc(-c3cccnc3)cc12)C1CC1`, for which the growth inhibition was -0.393 ± 1.3%.

In the case of `CNC(=O)c1cncc(/C=C/c2ccccc2Cl)c1`, the growth inhibition is -3.04 ± 0.74%.

For `CC1=C(C(=O)Nc2cc(Cl)c3[nH]ncc3c2)C(c2ccc(C(F)(F)F)cc2)CC(=O)N1` (stereo not drawn), the growth inhibition is -4.67 ± 5.5%.

In the case of `Cn1cc(-c2ccc3nnc(C(F)(F)c4ccc5ncccc5c4)n3n2)cn1`, the growth inhibition was determined as 17.1 ± 33%.

As for `CN1CCN(C2CCN(C(=O)Nc3cc(Oc4ccc(NC(=O)C5(C(=O)Nc6ccc(F)cc6)CC5)c(F)c4)ccn3)CC2)CC1` [Golvatinib (E7050)], the growth inhibition came to 48.7 ± 37%.

Consider `Cc1cc(Nc2cc(N3CCN(C)CC3)nc(/C=C/c3ccccc3)n2)n[nH]1`, for which the growth inhibition turned out to be 85.7 ± 18%.

For the compound `CCc1cccc(NC(=O)Nc2ccc(Oc3ccc4nc(NC(=O)OC)[nH]c4c3)cc2)c1`, the growth inhibition was 9.75 ± 3.1%.

As to `Nc1nccc(-c2c(-c3ccc(F)cc3)nn3cc(C(F)(F)F)ccc23)n1`, the growth inhibition was -7.97 ± 19%.

Turning to `Cc1ccc(C(=O)NC2CCCCC2)cc1-c1ccc(C(=O)NCC2CC2)cc1`, the growth inhibition is -1.78 ± 6.1%.

For the compound `N#Cc1cccc(Nc2nccc(-c3cnn4ncccc34)n2)c1`, the growth inhibition was -0.568 ± 0.54%.

As for `O=c1c(O)c(-c2ccc(O)c(O)c2)oc2cc(O)cc(O)c12` [Quercetin (Sophoretin)], the growth inhibition was found to be 20.4 ± 13%.

Turning to `C[C@@H](Oc1cc(-n2cnc3ccc(CN4CCN(C)CC4)cc32)sc1C(N)=O)c1ccccc1C(F)(F)F`, the growth inhibition amounted to 88.5 ± 8.4%.

With `COc1ccc2cc(-c3c(-c4ccncc4)nc(-c4ccc([S+](C)[O-])cc4C)n3C)ccc2c1` (stereo not drawn), the growth inhibition was 17.6 ± 9%.

For the compound `Cc1cnc(NC(=O)Nc2cc(Br)c(C)cc2OC[C@@H]2CNCCO2)cn1`, the growth inhibition came out at 61.8 ± 50%.

`CCOc1ccn(-c2ccc(F)cc2)c(=O)c1C(=O)Nc1ccc(Oc2ccnc(N)c2Cl)c(F)c1`: the growth inhibition was 23.6 ± 24%.

In the case of `Cc1cc(Nc2nc(N[C@@H](C)c3ccc(F)cc3)c(C#N)cc2F)n[nH]1`, the growth inhibition is 96.93 ± 0.13%.

In the case of `CNC(=O)c1cncc(/C=C/c2c(C)cccc2C)c1`, the growth inhibition was -1.2 ± 3.7%.

On to `COc1ccc(-c2ccc3c(N4CCOCC4)nc(N4C[C@@H](C)O[C@@H](C)C4)nc3n2)cc1CO`, for which the growth inhibition is -4.35 ± 2.4%.

As to `COc1cc(N2CCN(C(C)C)CC2)ccc1Nc1nc(Nc2ccc(F)cc2C(=O)NC[C@@H](O)CO)c2cc[nH]c2n1`, the growth inhibition came to 5.09 ± 0.17%.

In the case of `CN1CCN(c2ccc3nc(-c4c(N)c5c(F)cccc5[nH]c4=O)[nH]c3c2)CC1` [Dovitinib (TKI-258)], the growth inhibition turned out to be 1.47 ± 0.1%.
